Among the test systems are HCT-15 colon; HT29 colon; SNB-75 CNS; SNB-19 CNS; U251 CNS; PC-3 prostate; SK-MEL-5 melanoma; UACC-62 melanoma; LOX IMVI melanoma; SK-MEL-28 melanoma; SK-MEL-2 melanoma; EKVX NSCLC; SN12C renal; UO-31 renal; TK-10 renal; ACHN renal; CAKI-1 renal; A498 renal; CCRF-CEM leukemia; MOLT-4 leukemia.
What all share (experiment): NCI-60 one-dose screen, 48 h (100 = growth as untreated, 0 = no growth, -100 = all killed)
Conditions in all cases: 10 µM unless noted

Each structure is given as a SMILES string. Compounds without any hit were thinned out: in the full panel of roughly 83,000, 20% have a hit.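 Percent growth is the endpoint: 0 to 100 indicates growth inhibition (40 means 60% inhibition), 0 means no net growth, and negative values indicate cell death.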 Values without a mark were called inactive. Activity calls are given as the source filed them. Rule for the calls: active = growth percent below 10; inactive = the rest.

Our source for the growth values is PubChem BioAssay (NCI).

On to `NS(=O)(=O)c1cccc(NC(=O)C(=O)C2C(=O)Nc3ccccc32)c1` (stereo not given), for which the growth in the test on HCT-15 colon is 99.8%; with HT29 colon, 102%; in the test with SNB-75 CNS, 74.6%; in the test on SNB-19 CNS, 100%; with U251 CNS it was 107%; with PC-3 prostate it was 88.8%. Moreover, the growth was 96.7% in the test with SK-MEL-5 melanoma; 94.4% in the test with UACC-62 melanoma; 95.6% in the test on LOX IMVI melanoma; 107% in the test on SK-MEL-28 melanoma; 113% with SK-MEL-2 melanoma; 76% in the test with EKVX NSCLC. In addition, the growth in the test with SN12C renal was 99.5%; in the test on UO-31 renal, 67.2%; in the test with TK-10 renal it was 129%; in the test with ACHN renal, 90.4%; in the test on CAKI-1 renal it was -3.03% (active); in the test on A498 renal, 120%. In addition, the growth is 69.7% in the test on CCRF-CEM leukemia and 100% with MOLT-4 leukemia.

Take `c1ccc(N2N=C(c3cccc(Nc4ccncc4)c3)CC2c2ccc3c(c2)OCO3)cc1` (stereo not given): the growth is -26% (active) in the test with HCT-15 colon; 6.66% (active) in the test on HT29 colon; 5.74% (active) in the test on SNB-75 CNS; 42.4% with SNB-19 CNS; 4.31% (active) with U251 CNS; 14.3% in the test with PC-3 prostate. For the same compound, the growth in the test on SK-MEL-5 melanoma is -14.3% (active); in the test with UACC-62 melanoma, 62.1%; in the test on LOX IMVI melanoma, -22.1% (active); in the test on SK-MEL-28 melanoma, -52.7% (active); with SK-MEL-2 melanoma, 39%; in the test on EKVX NSCLC, 45.8%. Besides, the growth was 40.8% in the test on SN12C renal; 30.6% in the test on UO-31 renal; 63.1% with TK-10 renal; 28.7% in the test with ACHN renal; 25.7% in the test on CAKI-1 renal; 46.1% with A498 renal. For the same compound, the growth with CCRF-CEM leukemia was 1.64% (active); in the test on MOLT-4 leukemia, 7.98% (active).

For `CN1CCN(CCCNc2nccc(-c3c(-c4ccc(F)c(O)c4)nc4sccn34)n2)S1(=O)=O`, the growth was 108% in the test on HCT-15 colon; 57.7% in the test with HT29 colon; 122% in the test on SNB-75 CNS; 114% in the test with SNB-19 CNS; 106% in the test with U251 CNS; 86.9% with PC-3 prostate. Also, the growth is 72.6% with SK-MEL-5 melanoma; 11.5% in the test with UACC-62 melanoma; 50.7% in the test with LOX IMVI melanoma; 12.8% in the test with SK-MEL-28 melanoma; -1.07% (active) in the test on SK-MEL-2 melanoma; 106% in the test with EKVX NSCLC. The growth in the test on SN12C renal is 85.1%; with UO-31 renal, 110%; in the test with TK-10 renal, 133%; in the test with ACHN renal, 82.4%; with CAKI-1 renal, 95.5%; with A498 renal, 134%. Besides, the growth was 76% in the test with CCRF-CEM leukemia and 82.5% in the test with MOLT-4 leukemia.

In the case of `O=C1NC(=S)NC(=O)C1=Cc1cn(Cc2ccccn2)c2ccccc12`, the growth with HCT-15 colon is 42.9%; in the test on HT29 colon, 72.2%; in the test with SNB-75 CNS it was 52.8%; with SNB-19 CNS, 53.4%; in the test with U251 CNS it was 31.5%; in the test with PC-3 prostate, 47.5%. Further, the growth was 73.6% in the test on SK-MEL-5 melanoma; 70.5% with UACC-62 melanoma; 27.1% with LOX IMVI melanoma; 73.4% with SK-MEL-28 melanoma; 89.7% with SK-MEL-2 melanoma; 84.7% with EKVX NSCLC. Moreover, the growth was 66.6% with SN12C renal; 59.2% in the test on UO-31 renal; 72.7% with TK-10 renal; 82.2% in the test with ACHN renal; 7.91% (active) in the test on CAKI-1 renal; -86.4% (active) in the test with A498 renal. In addition, the values for the growth in the test on CCRF-CEM leukemia and in the test on MOLT-4 leukemia were 31.3% and 66%, respectively.

Turning to `C(=N\Nc1ncc(-c2cc3cc4c(cc3o2)OCO4)s1)/c1c[nH]c2ccccc12`, the growth is 6.56% (active) with HCT-15 colon; 23.2% with HT29 colon; -0.264% (active) in the test on SNB-75 CNS; 3.35% (active) in the test on SNB-19 CNS; -10% (active) with U251 CNS; 1.87% (active) with PC-3 prostate. Moreover, the growth with SK-MEL-5 melanoma is 5.79% (active); in the test on UACC-62 melanoma it was 1.76% (active); with LOX IMVI melanoma, -94% (active); in the test on SK-MEL-28 melanoma, 30.9%; in the test on SK-MEL-2 melanoma, 51.3%; in the test with EKVX NSCLC, 5.32% (active). The growth was -12.3% (active) in the test with SN12C renal; -96.5% (active) with UO-31 renal; 22.7% in the test on TK-10 renal; -31.4% (active) in the test on ACHN renal; -43.3% (active) in the test on CAKI-1 renal; -3.19% (active) in the test on A498 renal. Moreover, the figures for the growth with CCRF-CEM leukemia and in the test with MOLT-4 leukemia were 2.87% (active) and -23.8% (active), respectively.

As to `Cn1c(COC(=O)N2CCCCC2)nc2c(N3CCOCC3)nc(-c3ccccc3)nc21`, the growth in the test on HCT-15 colon was -43% (active); in the test on HT29 colon it was -33.4% (active); with SNB-75 CNS it was -85.4% (active); with SNB-19 CNS it was 17.7%; in the test on U251 CNS, -70.9% (active); in the test on PC-3 prostate, -57.5% (active). For the same compound, the growth in the test on SK-MEL-5 melanoma was -95.6% (active); with UACC-62 melanoma, -92.7% (active); in the test on LOX IMVI melanoma, -90.4% (active); in the test on SK-MEL-28 melanoma it was -96.8% (active); in the test with SK-MEL-2 melanoma it was -79.6% (active); in the test with EKVX NSCLC it was -59.4% (active). Further, the growth was -86.1% (active) in the test with SN12C renal; -99.3% (active) with UO-31 renal; -86.2% (active) in the test with TK-10 renal; -100% (active) in the test with ACHN renal; -88% (active) in the test with CAKI-1 renal; -21.7% (active) in the test with A498 renal. Besides, the figures for the growth in the test on CCRF-CEM leukemia and in the test on MOLT-4 leukemia were -6.4% (active) and -5.2% (active), respectively.

With `Cc1[nH]n(C(=O)c2ccncc2)c(=O)c1N=Nc1ccc(F)c(Cl)c1`, the growth is 111% in the test on HCT-15 colon; 109% in the test on HT29 colon; 92.4% in the test on SNB-75 CNS; 99.1% in the test with SNB-19 CNS; 112% in the test with U251 CNS; 116% in the test on PC-3 prostate. Also, the growth in the test on SK-MEL-5 melanoma is 107%; in the test with UACC-62 melanoma it was 106%; with LOX IMVI melanoma it was 111%; in the test with SK-MEL-28 melanoma it was 107%; with SK-MEL-2 melanoma it was 114%; with EKVX NSCLC, 87.8%. For the same compound, the growth in the test on SN12C renal is 102%; with UO-31 renal, 86.7%; in the test on TK-10 renal it was 134%; with ACHN renal, 110%; with CAKI-1 renal, 63.4%; with A498 renal, 102%. For the same compound, the growth with CCRF-CEM leukemia is 19.7%; with MOLT-4 leukemia it was 11.6%.
